# Sm TGR block – blocks Schistosoma mansoni thioredoxin glutathione reductase; Q962Y6; purified TGR, DTNB reduction, TNB absorbance 405 nm; Potency, µM (top dose mostly 114 µM), for inactives: at the highest dose activity change, negative = inhibition, actives largely listed as inhibitors; actives 3% (n = 360,000); AID 485364; also: % is scaled to controls: 0 for no effect and ±100 for the full control effect; nearly all actives have a fitted effect of over 60% in size
#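 Kinetic colorimetric format: TGR-catalysed, NADPH-driven DTNB reduction monitored via TNB absorbance. Enzyme dispensed at 20 nM; compound exposure 15 min at room temperature before reaction start.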
# SARS PLP yeast – SARS-CoV PLP inhibition in yeast | S. cerevisiae expressing SARS-CoV PLpro, growth rescue | Potency, µM (top dose mostly 32.9 µM), inactives show at the top dose activity, positive = growth rescue, most hits filed as activators | actives 0.19% (n = 330,000) | AID 485353; calls by dose curve; also: 0% is about no effect; nearly all actives have a fitted effect of over 55% in size
# RE007 growth inh – less growth of the S. pombe RE007 Vpr strain. actives 0.21% (n = 360,000). AID 651644. Potency, µM (titrated, usually from 92.2 µM), for the others: at the top dose activity change, negative = less growth, actives largely listed as inhibitors. S. pombe RE007 Vpr strain, BacTiter-Glo ATP luminescence, 24 h; active = well fitted falling curve with a large enough effect; inconclusive = small, poorly fitted or top-dose-only effect; inactive = no such curve, though single readings can be large or run the other way; also: % is scaled to controls: 0 for no effect and ±100 for the full control effect; nearly all actives have a fitted effect of over 50% in size
#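 Fission yeast strain RE007, carrying one chromosomally integrated HIV-1 vpr copy, was seeded at OD 0.01 in PMG+AL medium with 23 nL pinned compound. After 24 h at 30 °C and 99% humidity, viability was read by BacTiter-Glo luminescence.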
# TbPYK inhibitor – T. brucei pyruvate kinase inhibition. Potency, µM (series often up to 76.8 µM), without a hit: top-dose activity, negative = inhibition, most hits filed as inhibitors. TbPYK enzyme, Kinase-Glo Plus ATP luminescence, 45 min. actives 0.12% (n = 410,000). AID 624173; also: % is scaled to controls: 0 for no effect and ±100 for the full control effect; nearly all actives have a fitted effect of over 50% in size
#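 Activity of T. brucei pyruvate kinase was followed by Kinase-Glo Plus luminescence after the enzyme reacted 45 min at room temperature with 130 uM ADP (final) and substrate. Test compounds were added before ADP at multiple concentrations.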
# NS1 inh – inhibitors of influenza NS1 protein function | Potency, µM (series often up to 46.1 µM), inactives show at the top dose activity, positive = more growth | actives 0.4% (n = 270,000) | AID 2326; calls by dose curve; also: actives are rising curves; nearly all actives have a fitted effect of over 50% in size
#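 Read-out: OD600 growth recovery of NS1-expressing budding yeast. Cells grown overnight at 30C in -URA glucose medium, washed, resuspended and diluted 1:100 in 2% galactose assay medium, pH 6.0. Same strain lacking NS1 served as positive control.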
# LmPK inh – blocks Leishmania mexicana pyruvate kinase activity; Q27686; purified LmPK, Kinase-Glo ATP luminescence, 1 h; Potency, µM (titrated, usually from 57.5 µM), for inactives: top-dose activity change, negative = inhibition, usual class: inhibitors; actives 0.37% (n = 290,000); AID 1721; also: % is scaled to controls: 0 for no effect and ±100 for the full control effect
# Target sequence (Q27686 whole entry, looked up): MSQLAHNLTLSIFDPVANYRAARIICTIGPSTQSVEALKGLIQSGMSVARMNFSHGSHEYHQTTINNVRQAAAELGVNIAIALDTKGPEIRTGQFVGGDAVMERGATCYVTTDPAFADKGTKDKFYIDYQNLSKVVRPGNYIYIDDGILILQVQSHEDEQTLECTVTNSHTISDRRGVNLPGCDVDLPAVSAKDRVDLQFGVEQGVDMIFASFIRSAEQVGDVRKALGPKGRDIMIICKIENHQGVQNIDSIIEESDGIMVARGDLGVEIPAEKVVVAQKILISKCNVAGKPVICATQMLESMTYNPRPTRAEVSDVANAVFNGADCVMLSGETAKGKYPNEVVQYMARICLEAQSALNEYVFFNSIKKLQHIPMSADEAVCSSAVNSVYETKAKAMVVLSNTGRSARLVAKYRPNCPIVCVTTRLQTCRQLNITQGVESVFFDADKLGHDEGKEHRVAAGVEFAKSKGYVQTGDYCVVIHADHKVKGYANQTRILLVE
#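 0.1 nM LmPK, 0.5 mM PEP, 0.1 mM ADP; 50 mM imidazole pH 7.2, 7 mM MgCl2, 50 mM KCl; 1 h RT. Kinase-Glo luminescence readout, normalized to no-enzyme (full inhibition) and uninhibited wells.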
# An asterisk follows results filed as active; ? = inconclusive; / = no result given; [ ] = remark or other dose. Rows were chosen to be rich in hits. Some 3.3% of all compounds tested hit in one or more screens of this group. Unless noted, calls follow the shape of the dose curve; as a rule, active = well fitted curve in the direction sought with a large enough effect; inconclusive = small, poorly fitted or top-dose-only effect, or another doubt; inactive = no such curve, though single readings can be large; an effect the other way counts as inactive or inconclusive. Potency is read from the fitted curve at half-maximal effect.
SMILES,Sm TGR block,SARS PLP yeast,RE007 growth inh,TbPYK inhibitor,NS1 inh,LmPK inh
CCSc1nnc(NC(=O)c2ccccn2)s1,1.3%,-12.3%,11.2µM*,-11.8%,-82.5%,?
COc1ccc(Cn2nnnc2C(c2cc3ccc(OC)cc3[nH]c2=O)N2CCCCCC2)cc1 (stereo unspecified),17.8µM*,-7.4%,2.8%,5.8%,-5.1%,1.0%
CCCC1C2C(=O)N(c3ccccc3)C(=O)C2ON1c1ccccc1 (stereo unspecified),3.4%,-7.4%,-8.5%,0.5%,6.3%,1.6%
Cc1cccc(CS(=O)(=O)c2nnc([C@H](Cc3ccccc3)NC(=O)OC(C)(C)C)o2)c1,1.78µM*,-31.1%,-20.2%,-8.6%,-41.9%,8.0%
Nc1c(C(=O)NCc2ccccc2)nnn1Cc1cccc(Br)c1,-6.3%,/,/,-7.7%,/,/
O=C(O)COc1ccc(CCNS(=O)(=O)c2ccccc2)s1,/,/,/,-5.2%,/,/
CCn1c2ccccc2c2cc(CN3CCN(Cc4cc(OC)c(O)c(OC)c4)CC3)ccc21,35.5µM*,/,/,4.9%,/,/
Cc1ccc(N(CC(=O)Nc2cc(C)ccc2C)S(=O)(=O)c2c(C)noc2C)cc1,-2.8%,/,/,2.3%,/,/
CN(CC(=O)O)CC(=O)O,/,/,/,/,1.8%,/
CCN1Cc2c(/C=C/c3ccccc3)nc3ccc(OC)cc3c2N(c2cccc(Cl)c2)C1,39.8µM*,-2.8%,/,3.9%,7.1%,-0.6%
COc1cccc(-c2nn3c(-c4ccco4)nnc3s2)c1,44.7µM*,0.3%,4.7%[3.69 µM],/,9.9%,6.3%
CN(C)c1ccc(/C=C/C=C2/C(=O)NC(=O)N(c3ccccc3)C2=O)cc1,?,-0.1%,-20.9%,?,-2.5%,12.6µM*
CC(C)NC(=O)c1ccc2c(c1)nc1n2CCCCC1,10.1%,/,/,-3.2%,/,/
O=C(NC(=S)Nc1ccc(N2CCOCC2)cc1)c1ccco1,39.8µM*,-9.9%,/,-14.5%,-4.2%,-4.0%
O=C(C1=NN[C@@H]2C(=O)N(c3cccc(C(F)(F)F)c3)C(=O)[C@H]12)c1cnccn1,17.8µM*,-1.3%,-3.0%,-6.9%,4.0%,-9.3%
O=C(/C=C/c1cccs1)N1CCN(c2ccc(O)cc2)CC1,1.9%,-1.2%,137.3%,-9.6%,/,15.8µM*
C[C@H](CN1CCCC1)C(=O)c1ccc(C(F)(F)F)cc1,/,/,/,0.0%,/,/
CCOC(=O)c1ccccc1NC(=O)N1CCC(CN2CCCCC2)CC1,-3.5%,/,/,1.9%,/,/
Cn1c(SCc2ccc(F)cc2)nc2ccc(C(=O)NCc3ccc(F)cc3)cc21,5.7%,/,/,-3.4%,/,/
COc1ccc2cc(C(=O)NCCc3ccccc3)[nH]c2c1,-18.2%,-2.2%,7.5%,0.4%,-0.3%,0.8%
O=C(Cn1cc(SCc2ccc(F)cc2)c2ccccc21)N1CCCCC1,-8.2%,/,/,6.7%,/,/
COc1ccc(C2=NN(C(=O)CCC(=O)O)C(c3ccc(OC)c(OC)c3)C2)cc1 (stereo unspecified),22.4µM*,-0.5%,17.8%,4.4%,26.9%,2.0%
COc1cccc(C(=O)N2CCc3cc(OC)c(OC)cc3C2COc2ccc3c(C)cc(=O)oc3c2)c1 (stereo unspecified),-8.4%,/,/,-7.9%,/,/
COc1ccccc1N=Cc1nc(-c2ccccc2)oc1OC(C)=O,?,-53.1%,15.2%,-2.4%,-16.6%,-12.5%
Cc1cccc(-n2c(-c3ccncc3)n[nH]c2=S)c1C,0.5%,0.3%,0.3%,?,9.9%,?
SMILES,Sm TGR block,SARS PLP yeast,RE007 growth inh,TbPYK inhibitor,NS1 inh,LmPK inh
CC(C)C[C@H](N)c1nnc(SCc2ccc(Cl)cc2Cl)o1,7.9%,/,/,3.3%,/,/
CN(C(=O)CC1C(=O)NCCN1Cc1ccc(F)c(F)c1)C1CCOCC1 (stereo unspecified),44.7µM*,-0.6%,3.3%,-3.2%,2.9%,1.5%
Oc1ccc2c3c1O[C@H]1c4[nH]c5c(c4C[C@@]4(O)[C@@H](C2)N(CC2CC2)CC[C@]314)C[C@@]1(O)[C@H]2Cc3ccc(O)c4c3[C@@]1(CCN2CC1CC1)[C@H]5O4,/,/,/,/,17.7%,/
S=c1[nH]nc2ccc3ccccc3n12,/,/,-10.2%,7.08µM*,/,/
O=C1/C(=C/c2cccnc2)SC(=S)N1N1CCOCC1,2.82µM*,-0.7%,28.4%,0.7%,-3.7%,4.1%
CCn1c2ccc(Cl)cc2c2nc3ccccc3nc21,28.2µM*,0.8%,-10.8%,-9.5%,-10.2%,1.1%
NC(=O)c1ccc[n+]([C@H]2O[C@@H](COP(=O)([O-])OP(=O)(O)OC[C@H]3O[C@@H](n4cnc5c(N)ncnc54)[C@H](O)[C@@H]3O)[C@H](O)[C@@H]2O)c1,?,-3.5%,5.01µM*,-9.4%,/,/
CN(/N=C/c1ccc(Br)o1)C1=NS(=O)(=O)c2ccccc21,44.7µM*,1.0%,4.6%,1.3%,/,-12.5%

# Screens deposited in PubChem BioAssay by National Center for Advancing Translational Sciences (NCATS).
